PubChem BioAssay AID1851 (National Center for Advancing Translational Sciences (NCATS), 2009)
Where “and” joins values, the source holds several entries; their conditions need not be identical. Equal values may be shown once. Hit rate of the full screen: of about 16,000 compounds, about 5,100 (32%) were called active. Inconclusive results (about 25%) are left out. Some of the results follow. Values without a mark were called inactive. Calls come from the whole dose curve; as a rule, active = well fitted curve in the direction sought with a large enough effect; inconclusive = small, poorly fitted or top-dose-only effect, or effect the other way; inactive = no such curve, though single readings can be large or run the other way.

biological target: Cytochrome P450 3A4 (Homo sapiens) (UniProt P08684); experiment: Cytochrome panel assay with activity outcomes; conditions: recombinant CYP, pro-luciferin dealkylation, luminescence, p450-cyp3a4; series mostly up to 57.1 µM
% is set by controls: 0 for no effect and ±100 for the full control effect.

Chain of Cytochrome P450 3A4 (Homo sapiens) (P08684 whole entry, looked up): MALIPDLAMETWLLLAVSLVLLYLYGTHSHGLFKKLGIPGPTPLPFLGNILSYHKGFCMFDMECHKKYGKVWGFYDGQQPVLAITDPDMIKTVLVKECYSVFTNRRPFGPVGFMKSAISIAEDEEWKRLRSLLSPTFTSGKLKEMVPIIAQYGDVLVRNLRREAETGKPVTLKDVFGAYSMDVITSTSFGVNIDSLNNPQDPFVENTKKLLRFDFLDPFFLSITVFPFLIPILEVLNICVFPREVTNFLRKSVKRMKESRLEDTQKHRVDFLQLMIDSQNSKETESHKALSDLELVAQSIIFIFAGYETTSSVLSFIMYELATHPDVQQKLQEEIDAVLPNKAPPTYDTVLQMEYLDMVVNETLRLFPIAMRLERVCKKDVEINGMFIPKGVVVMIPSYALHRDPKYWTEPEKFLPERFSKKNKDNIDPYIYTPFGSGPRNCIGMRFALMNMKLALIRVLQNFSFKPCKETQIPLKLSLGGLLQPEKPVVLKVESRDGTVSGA

Row | SMILES | activity, negative = inhibition | AC50
1 | O=C(Nc1cccc(C(=O)Nc2ccc(S(=O)(=O)O)c3cc(S(=O)(=O)O)cc(S(=O)(=O)O)c23)c1)Nc1cccc(C(=O)Nc2ccc(S(=O)(=O)O)c3cc(S(=O)(=O)O)cc(S(=O)(=O)O)c23)c1 |  | inactive
2 | N#Cc1c(NC(=O)C2CC(c3ccccc3Cl)=NO2)sc2c1CCC2 (stereo not given) |  | 5.01 µM (active)
3 | Cc1ccc(-c2[nH]n3c(=O)c4c(nc3c2C)CCCC4)cc1 |  | 8.91 µM (active)
4 | CC(=O)c1cccc(NC(=O)c2csc(-n3nc(C)cc3C(F)(F)F)n2)c1 |  | 10 µM (active)
5 | COc1cccc(-c2nnc3sc(-c4ccc(C)cc4)nn23)c1 |  | 7.94 µM (active)
6 | Nc1nc2c(ncn2COCCO)c(=O)[nH]1 |  | inactive
7 | OC(COCC1COc2ccccc2O1)CN1CCN(c2ccccc2F)CC1 (stereo not given) |  | inactive
8 | Cc1ccc(S(=O)(=O)c2cc3ccccc3oc2=Nc2ccc3c(c2)OCO3)cc1 |  | 2 µM (active)
9 | CCCC[C@@H]1C[C@H]1C(NC(=O)c1ccccc1)c1ccccc1 (stereo not given in full) |  | 12.6 µM (active)
10 | COc1cccc(-c2ccc3ncnc(N(C)C)c3c2)c1 |  | 7.94 µM (active)
11 | COc1ccc(NC(=O)COc2ccc(CNCCCN3CCOCC3)cc2OC)cc1 |  | inactive
12 | S=C(Nc1ccccc1)Nc1ccc(OCc2ccccc2)cc1 |  | inactive
13 | CCOC(=O)[C@]1(CC(=O)O)CCCC1=O | -3.51% [at 11.4 µM] | 
14 | O=c1[nH]c2cc3c(cc2cc1CN(CCCO)Cc1nnnn1Cc1ccc(F)cc1)OCO3 |  | 3.16 µM (active)
15 | O=C(CCN1CCN(c2ccccc2F)CC1)Nc1ccccc1F |  | inactive
16 | c1ccc(-c2ccc(C3=Nn4c(Cn5nnc6ccccc65)nnc4SC3)cc2)cc1 | -11.6% [at 2.29 µM] | 
17 | CN(C)C(=O)c1ccc(-c2ccc3ncnc(NCc4ccccc4)c3c2)cc1 |  | 15.8 µM (active)
18 | CCn1c(SCc2nc3ccccc3[nH]2)nnc1-c1ccc(OC)cc1 |  | 3.16 µM (active)
19 | CC1Cc2ccccc2N1C(=O)Cn1cc([N+](=O)[O-])cn1 (stereo not given) |  | inactive
20 | CCOc1nc(N=C(N)N)nc2c(C)cccc12 |  | inactive
21 | CCC/C=C(\CCC)C(NC(=O)c1ccc(C(=O)OC)cc1)c1ccc(C(=O)OC)cc1 (stereo not given) |  | 15.8 µM (active)
22 | Cc1cc(N2CCOCC2)nc(SCc2ccc(Cl)cc2Cl)n1 |  | 2.24 µM (active)
23 | O=C(Cc1ccc(Cl)cc1)N1CCN(C(=O)c2ccco2)CC1 |  | inactive

Row | SMILES | activity, negative = inhibition | AC50
24 | NC(N)=Nc1ccc(Cl)cc1 |  | inactive
25 | COc1ccc(CNn2c(C)nc3ccccc3c2=O)cc1 |  | 3.98 µM (active)
26 | Nc1ccccc1S(N)(=O)=O |  | inactive
27 | CCOc1cc(CNCCCN2CCOCC2)cc(Br)c1OCC(=O)Nc1cccc(C(F)(F)F)c1 |  | 4.47 µM (active)
28 | COc1ccc(OC)c(NC(=O)C(CC(=O)O)NCc2ccco2)c1 (stereo not given) |  | inactive
29 | CC(=O)Nc1nnc(SCc2ccc(F)cc2)s1 |  | inactive
30 | Cc1ccc(S(=O)(=O)N(CC(=O)N2CCN(c3ccc(F)cc3)CC2)C2CCCCC2)cc1 |  | 1 µM (active)
31 | CCn1c(-c2ccc(N(C)C)cc2)nc2ccccc21 |  | 10 µM (active)
32 | Cc1cccc([C@@H]2CN(C)CCc3c2cc(O)c(O)c3Cl)c1 |  | inactive
33 | COC(=O)N/N=C\C=C\c1ccc2c(c1)OCO2 |  | inactive
34 | COc1ccc(CNc2ncncc2-c2ccccc2CN(C)C)c(OC)c1 |  | 0.398 µM (active)
35 | COc1ccc(N2CC(C(=O)OCC(=O)c3cccc(OC)c3)CC2=O)cc1 (stereo not given) |  | 14.1 µM (active)
36 | COc1cccc(OC)c1OCCNC[C@@H]1COc2ccccc2O1 |  | 2 µM (active) and 2.51 µM (active)
37 | COC(=O)[C@@]1(Cc2ccc(F)cc2)[C@@H]2[C@@H](CC(=O)[C@H]2CC(=O)C(=O)N2CCCC2)CN1C(=O)c1ccccc1 |  | 1.58 µM (active)
38 | NC(N)=NC(N)=Nc1c(F)c(F)c(F)c(F)c1F | -1.13% [at 11.4 µM] | 
39 | COc1cccc(Nc2ncc3nc(-c4cccs4)c(=O)n(Cc4cccs4)c3n2)c1 |  | inactive
40 | COc1cccc(-c2ccc3ncnc(NCc4cccnc4)c3c2)c1 |  | 1 µM (active)
41 | Cc1cc(N=Cc2c(CO)cnc(C)c2O)c(N=Cc2c(CO)cnc(C)c2O)cc1C.[Zn] | -6.9% [at 11.4 µM] | 
42 | N/C(CC/C(N)=N/O)=N\O | -5.56% [at 11.4 µM] | 
43 | C[C@H](Oc1ccccc1)C(=O)N[C@@H]1C(=O)N2[C@@H]1SC(C)(C)[C@@H]2C(=O)O |  | inactive
44 | COc1ccc2c3c([nH]c2c1)[C@H]1C[C@@H]2[C@@H](C[C@@H](O)[C@H](OC)[C@H]2C(=O)O)CN1CC3 | -4.43% [at 11.4 µM] | 
45 | O=C1CN=C(Nc2ccccc2)N1Cc1cccs1 | -6.15% [at 2.29 µM] | 
46 | COc1ccc(N2CC(C(=O)Nc3cc(C)on3)CC2=O)cc1 (stereo not given) |  | inactive

Row | SMILES | activity, negative = inhibition | AC50
47 | COc1cccc(-c2ccc3ncnc(NCCc4c[nH]c5ccc(OC)cc45)c3c2)c1 |  | 1.26 µM (active)
48 | Cc1ccc(C)n1CCN1CCN(CC(=O)Nc2cc(C(F)(F)F)ccc2Cl)CC1 |  | 25.1 µM (active)
49 | O=c1cc(CO)oc(CN2CCCC2)c1O |  | inactive
50 | O=[N+]([O-])c1cccc2cn[nH]c12 |  | inactive
51 | CC(C)(C)N1C(=O)[C@H]2[C@H]3[C@H](O)[C@H](O)C/C(=N/NC(=O)OCc4ccccc4)[C@H]3CC[C@@H]2C1=O | -22.6% [at 11.4 µM] | 
52 | CC(C)=NO[C@@H](C)c1cn([C@H](CO)Cc2ccccc2)nn1 | -28.8% [at 11.4 µM] and -23.4% [at 11.4 µM] | 
53 | Cc1cc(Cl)nc2ccc(Cc3ccc4nc(Cl)cc(C)c4c3)cc12 |  | 3.16 µM (active)
54 | S=c1[nH]nc(CSCc2ccccc2Cl)n1-c1ccccc1 |  | 7.94 µM (active)
55 | Cc1c(Nc2ncccc2C(=O)O)cccc1C(F)(F)F | -24.2% [at 25.6 µM] | 
56 | N[C@@H](C(=O)O)c1ccc(O)c(C(=O)O)c1 |  | inactive
57 | C/C(CCC(=O)OC[C@@H]1O[C@H](C#Cc2ccccc2)C=C[C@@H]1Oc1ccc(C)cc1)=N/O[C@@H](C)c1cn([C@H](CO)Cc2ccccc2)nn1 |  | 3.98 µM (active) and 3.16 µM (active)
58 | COc1ccc(CNc2ncnc3ccc(-c4cccnc4)cc23)c(OC)c1 |  | 1.26 µM (active)
59 | Cn1c(=O)cc(SCC(=O)NCCN2CCN(c3ccccc3F)CC2)c2cc(Cl)ccc21 |  | 14.1 µM (active)
60 | COc1ccc(-n2c(=O)c(-c3ccc(F)cc3)nc3cnc(N4CCOCC4)nc32)cc1 |  | inactive
61 | O=C(O)CCNc1ncnc2nc[nH]c12 | -0.12% [at 11.4 µM] | 
62 | Nc1ccc(CCNc2ncnc3c2ncn3[C@@H]2O[C@@H](CO)[C@H](O)[C@@H]2O)cc1 |  | 25.1 µM (active)
63 | Cc1cccc(NC(=S)N(CCc2nc3cc(C)c(C)cc3[nH]2)Cc2cccnc2)c1 |  | 2.24 µM (active)
64 | COc1ncc2nc(-c3cccs3)c(=O)n(CCc3ccccc3)c2n1 |  | 10 µM (active)
65 | CC(C)NC[C@@H](O)COc1cccc2ccccc12 |  | inactive
66 | O=C(c1nn(Cc2ccccc2)c(=O)c2ccccc12)N1CCN(C/C=C/c2ccccc2)CC1 |  | 2.24 µM (active)
67 | CSc1nsc(SCc2ccc(Cl)cc2)n1 |  | inactive
68 | COc1ccc(-c2cc3ccccc3n2CC(O)CNCCO)cc1 (stereo not given) |  | 15.8 µM (active)
69 | O=C(Nc1ccc(S(=O)(=O)N2CCCC2)cc1)c1ccc(CN2CCOCC2)cc1 | -3.74% [at 2.29 µM] | 

Row | SMILES | activity, negative = inhibition | AC50
70 | COCCSc1nnc(NC(=O)C(C)(C)C)s1 |  | inactive
71 | Cc1ccc(Cl)cc1-n1c(=O)cc(N2CC(C)OC(C)C2)[nH]c1=O (stereo not given) |  | inactive
72 | O=C(O)c1ccc(C(=O)Nc2cccc3ccccc23)c(C(=O)O)c1 | -18.5% [at 11.4 µM] | 
73 | c1ccc(Nc2ncncc2-c2ccoc2)cc1 |  | 2 µM (active)
74 | CC(=O)N1CCC2(CCCN(Cc3ccccc3)C2)CC1 |  | inactive
75 | N[C@@H](CSCc1ccccc1)C(=O)O | -6.14% [at 11.4 µM] | 
76 | CCCC(C(=O)Nc1nccs1)c1ccccc1 (stereo not given) |  | 12.6 µM (active)
77 | Cc1cc(N2CCN(C)CC2)nc2ccc(NC(=O)CCC(=O)NCc3ccco3)cc12 |  | 15.8 µM (active)
78 | CC(C)CC(C(=O)NCC1CCCO1)N(C(=O)Cn1nnc(-c2ccc(F)cc2)n1)c1cccc(C(F)(F)F)c1 (stereo not given) |  | 10 µM (active)
79 | Cc1noc(C)c1-c1nccc(NCc2cccnc2)n1 |  | 3.98 µM (active)
80 | COc1cccc(Cn2c(=O)c(-c3cccs3)nc3cnc(N4CCN(C)CC4)nc32)c1 |  | 12.6 µM (active)
81 | CCC(C)(C)n1nnnc1C(C(C)C)N(CCCO)Cc1cc2cc(C)ccc2[nH]c1=O (stereo not given) |  | 2 µM (active)
82 | CC(O)(P(=O)(O)O)P(=O)(O)O | -6.71% [at 25.6 µM] | 
83 | CCOC(=O)C1=C(C)NC(C)=C(C(=O)OCC)C1c1sccc1C |  | 11.2 µM (active)
84 | Cn1c(=O)c2[nH]c(COCc3nc4c([nH]3)c(=O)n(C)c(=O)n4C)nc2n(C)c1=O | -0.524% [at 11.4 µM] | 
85 | c1ccc(Nc2nc(-c3ccc4c(c3)OCO4)nc3ccccc23)cc1 |  | 5.01 µM (active)
86 | CO[C@@H]1COC(=O)C/C=C\[C@H](C)[C@@H](NS(=O)(=O)c2ccc(C)cc2)COC(=O)C/C=C\[C@@H]1C |  | 3.98 µM (active) and 3.16 µM (active)
87 | O=C(O)COC(=O)Cc1ccccc1Nc1c(Cl)cccc1Cl |  | inactive
88 | O=C(C1CCN(S(=O)(=O)N2CCOCC2)CC1)N1CCN(c2ccccc2)CC1 |  | inactive
89 | CC(=O)Nc1nc2ccccc2n1Cc1ccccc1 |  | inactive
90 | CC(=O)c1cc2ccccc2oc1=O |  | inactive
